From PubChem BioAssay
KCNK3 block: human KCNK3 channel inhibition, primary screen; AID 602410; CHO-KCNK3 thallium flux, FluxOR fluorescence; active compounds read low; 340,000 compounds, 0.84% hits; B-score at 10 µM;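 active = B-score under library mean minus 4 SD, starting fluorescence ratio at most library mean plus 5 SD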;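 also: more negative B-score means stronger inhibition of thallium flux through KCNK3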
KCNK9 block: inhibitors of human KCNK9 two-pore domain potassium channel. HEK293 KCNK9, FluxOR thallium flux fluorescence; active compounds read low. B-score at 10 µM. 310,000 compounds, 1.2% hits. AID 488922;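 active = ratio B-score over 3 SD below the library mean, with starting fluorescence within 5 SD of its mean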;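 also: negative B-score means less thallium flux so channel inhibition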
Kir21 block: Kir2.1 (mouse) channel inhibition; HEK293-Kir2.1, FluxOR thallium flux fluorescence; active compounds read low; B-score at 10 µM; 310,000 compounds, 0.85% hits;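 active = fluorescence ratio B-score at or below minus 3 SD of library scores, with starting-brightness B-score within 2 SD, cut at about -4.2 in these data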;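 also: channel flux triggered by added potassium and thallium sulfate stimulus; B-score of peak minus minimum fluorescence over baseline after thallium stimulus; more negative B-score means stronger Kir2.1 block with less thallium influx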
Target sequence (P35561 whole entry, looked up): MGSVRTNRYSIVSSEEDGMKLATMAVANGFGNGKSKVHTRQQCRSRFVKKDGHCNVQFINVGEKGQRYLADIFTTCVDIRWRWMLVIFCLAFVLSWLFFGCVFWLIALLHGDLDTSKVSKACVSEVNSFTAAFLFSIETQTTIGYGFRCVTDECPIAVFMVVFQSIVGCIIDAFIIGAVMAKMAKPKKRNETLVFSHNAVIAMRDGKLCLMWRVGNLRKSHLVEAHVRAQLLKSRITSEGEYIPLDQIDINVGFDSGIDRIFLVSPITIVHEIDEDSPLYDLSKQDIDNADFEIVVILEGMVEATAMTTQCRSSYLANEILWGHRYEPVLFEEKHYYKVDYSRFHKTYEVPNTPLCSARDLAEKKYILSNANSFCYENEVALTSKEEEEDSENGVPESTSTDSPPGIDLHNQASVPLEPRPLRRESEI
TMEM16A inh: mouse TMEM16A channel inhibition, primary screen. Q8BHY3. HEK293 TMEM16A/YFP iodide influx fluorescence, ionomycin. normalized B-score (activity score, 25-100; higher = stronger inhibition) at 10 µM. 310,000 compounds, 1.2% hits. AID 588511;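 active = ratio plate-corrected score three or more library SD toward inhibition, starting fluorescence score within five deviations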;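 also: score derived from kinetic fluorescence span divided by baseline fluorescence per well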
ANO1 activ: activates or potentiates the mouse TMEM16A chloride channel | Q8BHY3 | B-score at 10 µM | 340,000 compounds, 0.3% hits | HEK293 TMEM16A/YFP-H148Q/I152L, iodide quench fluorescence; active compounds read low;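 active = fluorescence-ratio B-score plate-corrected deviation score at least 3 library SD below zero, with starting fluorescence score within 5 deviations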;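 also: channel opened by trigger with iodide after compound preincubation; score built on the fluorescence ratio of max minus min over baseline; more negative score means more quench and so TMEM16A activation or potentiation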
KCNK9 inh conf: confirmation of human KCNK9 potassium channel inhibitors | HEK293 KCNK9 cells, FluxOR thallium flux fluorescence | shares compounds with KCNK9 block | inhibition, % at 10 µM | AID 492992 | 4,900 compounds, 43% hits;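 active = thallium signal inhibited by more than 5 SD of the compound-free buffer control wells, on both duplicate plates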;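 also: 0% = assay buffer control wells without compound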
Kir21 sel: mouse Kir2.1 off-target activity of KCNK9 modulators. inhibition, % at 10 µM. Kir2.1 cells, FluxOR thallium flux fluorescence. 4,900 compounds, 4% hits. AID 492993. shares compounds with KCNK9 block;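 active = thallium signal drop more than 5 SD beyond the mean of the no-compound control wells, seen in both duplicate plates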;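 also: signal is fluorescence rise after thallium addition divided by baseline fluorescence; plate controls were assay buffer only for no effect and full block by chlorpromazine control for full effect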
KCNK9 uninduced: second counter-screen for KCNK9 modulators: effect in non-induced cells; shares compounds with KCNK9 block; non-induced KCNK9-HEK293, FluxOR thallium flux; inhibition, % at 10 µM; 4,900 compounds, 40% hits;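 active = thallium signal drop beyond 5 SD of the untreated control mean, on both duplicate plates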;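 also: plate controls were buffer only IC0 wells for no effect and SID17386958 at its maximal inhibitory level for full effect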
Active calls of the source: *; i = inactive; x = no result given. This is a sample that favours compounds with a hit; in the whole collection about 3.5% have one here.

SMILES	KCNK3 block	KCNK9 block	Kir21 block	TMEM16A inh	ANO1 activ	KCNK9 inh conf	Kir21 sel	KCNK9 uninduced
COc1cc([N+](=O)[O-])cc(/C=N/NC(=O)CC#N)c1O	x	i	0.13	x	x	x	x	x
COC(=O)c1ccccc1NC(=O)C1CCN(C(=O)c2ccc(OC)cc2)CC1	i	i	0.69	i	i	i	i	i
O=C(Cn1cc([N+](=O)[O-])cn1)Nc1ccn(Cc2c(F)c(F)c(F)c(F)c2F)n1	i	i	0.01	i	i	x	x	x
CN(C)c1oc(/C=C/c2cccs2)nc1S(=O)(=O)c1ccccc1	i	-8.1*	-0.21	i	i	42%*	i	i
COc1ccc(-c2[nH]ncc2[C@@H]2C[C@H]3CN(Cc4ccccc4C)C(=O)[C@]34CCCN24)cc1	i	i	0.2	i	i	i	i	i
COc1cc(-c2nc3ccccn3c2/N=C/c2cc(OC)c(OC)c(OC)c2)ccc1O	i	i	-0.03	i	i	x	x	x
COc1ccc(OCC(=O)NC(=S)Nc2ccc3c4c(cccc24)CC3)cc1	i	i	0.04	i	i	i	i	i
N#Cc1ccc(-c2c(-c3ccccc3)ncc3cc(F)ccc23)cc1	i	x	x	x	i	x	x	x
O=C(CCc1ccccc1)C(=O)N1CCCC(C(=O)c2cccc(Cl)c2)C1 (configuration not stated)	i	i	-0.48	i	i	i	32%*	37%*
Cc1cc(C)n(C(=O)/C(C#N)=N\Nc2ccccc2[N+](=O)[O-])n1	i	i	2.1	i	i	x	x	x
CCC1CCCCN1C(=O)CSc1nc2ccsc2c(=O)n1Cc1ccccc1 (configuration not stated)	i	i	-0.67	i	i	i	i	i
COC(=O)[C@@H](NC(=O)N1CCN(c2cccc(C(F)(F)F)c2)CC1)C(C)C	i	i	-0.34	i	i	x	x	x
Cc1nn(-c2ccccc2)c(N)c1Sc1cccc([N+](=O)[O-])c1	i	-13*	0.55	i	i	66%*	i	29%*
COCCn1c(N)c(N(Cc2ccccc2)C(=O)c2oc3ccccc3c2C)c(=O)[nH]c1=O	i	i	-0.01	i	i	x	x	x
CCC1(CC)NC(=O)N(CC(=O)OC(C)C(=O)Nc2cc([N+](=O)[O-])ccc2OC)C1=O (configuration not stated)	i	i	1.2	i	i	x	x	x
CCOC(=O)CSc1nc2ccccc2c(=O)n1CC1COc2ccccc2O1 (configuration not stated)	i	i	1.6	i	i	x	x	x
CN(C(=O)c1cc(COc2ccc(F)cc2Cl)on1)C1CCCc2ccccc21 (configuration not stated)	i	i	0.03	i	i	i	i	24%*
CCOC(=O)/C(C#N)=C\c1cc(C)n(-c2ccccc2)c1C	i	i	1.1	i	i	x	x	x
c1ccc(C[n+]2c(-c3ccccc3)csc2Nc2ccccc2)cc1	i	-8.7*	-0.94	i	i	35%*	i	32%*
Cc1ccc(S(=O)(=O)N2CCN(C(=O)COC(=O)/C=C/c3ccccc3[N+](=O)[O-])CC2)c(C)c1	i	i	2.4	i	i	x	x	x
N#CC1(c2ccccc2)CCCN1C(=O)c1ccc(Br)cc1 (configuration not stated)	i	i	-1.3	i	i	x	x	x
CCN(C(=S)Nc1cccc(C)c1)c1ccccc1	i	i	0.16	i	i	x	x	x
Cc1ccc(SCC2(O)CCN(S(=O)(=O)c3ccc(Cl)cc3)CC2)cc1	i	i	-1.1	i	i	i	i	i
COC(=O)C1=C2SCC(=O)N2C(N)=C(C#N)C1	i	i	0.78	i	i	x	x	x
